Laboratory results taken from ChEMBL document CHEMBL3988442, “University of Dundee, Small-Polar-MMV Screening Library” (2021).
The whole screen tested about 48,000 compounds, of which about 13,000 (27%) showed an effect of 50% or more. The list shows a part of the results.

System: Wolbachia pipientis
Assay: Anti-Wolbachia Cell-Based Screen
Format: functional
Design: scale not given: in the data most compounds retested in dose-response had high values
Conditions: 5 µM

| SMILES | Percent Effect |
| --- | --- |
| Cc1occc1C(=O)N1C[C@@H]2CN(S(C)(=O)=O)CCO[C@@H]2C1 | -6.506% |
| Cc1nc(C(C)C)ncc1C(=O)N1CCC(c2ccccc2C(=O)O)C1 (stereo unspecified) | -21.75% |
| Cc1nccc([C@@H]2C[C@@H]3CCN(S(=O)(=O)N(C)C)C[C@H]3O2)n1 | 88.34% |
| O=C(O)C(F)(F)F.c1cnc(N2CCO[C@H]3CN(Cc4c[nH]cn4)C[C@H]32)cn1 | 2.338% |
| COc1ccc(Cl)cc1C(=O)N1C[C@H](C(C)C)[C@@H](N)C1 | 105.5% |
| COCCn1cc2c(n1)C(CNCc1cccc(OC)c1)OCC2.O=C(O)C(F)(F)F (stereo unspecified) | 125% |
| Cn1cc(N2CC3(CCN(CC4CC4)C3)CC2=O)cn1.O=C(O)C(F)(F)F (stereo unspecified) | 3.9% |
| O=C(CN1CCc2c(ncn2C2CC2)C1)NC1CCOCC1 | 127.5% |
| Cc1cc2ccncc2n1CC1(O)CCN(C(=O)c2cccnc2)CC1 | 107.2% |
| Cc1ccc(C(CNCc2cnn(C(C)C)c2)N2CCOCC2)s1 (stereo unspecified) | 14.4% |
| COCCN(C)CCN1CC2(CCN(C3CCOCC3)CC2)OC1=O | -18.87% |
| Cc1noc(C)c1CN1CCn2cc(CN3CCOCC3)nc2C1 | 95.37% |
| OCC1CCCN1c1cc(NCCNc2ccccn2)ncn1 (stereo unspecified) | 1.6% |
| O=C(NCCO)c1ccn(-c2ccc3ccccn23)n1 | -13.14% |
| COCC(c1ccccn1)N(C)C(=O)c1cc(-c2ccc(O)cc2)n[nH]1 (stereo unspecified) | -10.51% |
| CCNC(=O)NCc1ccccc1NS(=O)(=O)c1ccccc1 | 26.47% |
| Cc1cnn(CC2CN(CCCS(C)(=O)=O)CCO2)c1 (stereo unspecified) | -24.88% |
| CCN(Cc1cc(F)c(OC)c(Cl)c1)Cc1nc(COC)no1 | -30.92% |
| CC(C)c1cc(=O)[nH]c(C(C)(C)N)n1.Cl | -9.286% |
| CC(C)Oc1cccc(C(=O)C2CCCN(C(=O)c3ccoc3)C2)c1 (stereo unspecified) | 9.263% |
| N#Cc1ccsc1C(=O)N1CCCCC1Cn1cccn1 (stereo unspecified) | -3.499% |
| Cc1cc(Cl)ccc1C(=O)N1C[C@H](C2CC2)[C@@H](N)C1 | -41.17% |

| SMILES | Percent Effect |
| --- | --- |
| COCCc1noc(-c2ccc(N[C@H]3CCCCNC3=O)nc2)n1 | -20.61% |
| CC(=O)N1CCC(c2nc3ccc(-c4ccnn4C)cn3n2)CC1.O=C(O)C(F)(F)F | 79.91% |
| CCOc1ccccc1C(CC(=O)N(C)C)NC(C)=O (stereo unspecified) | -2.972% |
| CC(C)c1nc(C2CCCN(C(=O)c3ccc4nccn4c3)C2)no1 (stereo unspecified) | -6.875% |
| CN(Cc1ccccc1-n1cccn1)C[C@@H]1CCCN2CCCC[C@H]12 | -7.431% |
| CC(C)Sc1ncccc1C(=O)NCc1cccc(N(C)C)c1 | 97.33% |
| O=C(NCC1CC1)c1cnc(-c2ccccc2)nc1 | -4.836% |
| O=C(Nc1cnccn1)[C@H]1COC[C@H]2CN(C3CCCC3)C[C@H]21.O=C(O)C(F)(F)F | 12.06% |
| CN1CCC2(CC1)CCN(C(=O)c1onc3ccccc13)C2 | 92.75% |
| O=C(Nc1ccccc1OC1CCOC1)c1cc[nH]n1 (stereo unspecified) | -3.911% |
| COCCN(C)C(C)c1cccc(S(N)(=O)=O)c1 (stereo unspecified) | 128.5% |
| CC1(C)OCC(CNC(=O)c2cnn(-c3cc(Cl)ccc3Cl)c2N)O1 (stereo unspecified) | -0.3036% |
| COc1ccccc1OC1CN(C(=O)CN(C)Cc2ccncc2)C1 | -7.187% |
| COc1cc(N2CCc3ncnc(-c4ccncc4)c3CC2)ncn1.O=C(O)C(F)(F)F | 4.079% |
| Cc1ccn(CCC(=O)NCCc2ccco2)n1 | 109.8% |
| CCc1nc2c(c(NCc3cc(-c4cccnc4)no3)n1)CCNCC2 | 11.03% |
| CC(C)N1CCC(NCc2cccnc2N(C)Cc2ccccc2)CC1 | -0.8543% |
| Cc1cc(NC(=O)CN2CCc3cnc(C)nc3C2)on1 | -3.742% |
| CCOC(CC)C(=O)NCc1cccc(N2CCCCC2=O)c1 (stereo unspecified) | -0.7778% |
| CC(C)n1cc(CN2CCCN(C(=O)C3CCCN3C)CC2)cn1 (stereo unspecified) | 115.6% |
| COC[C@@H]1CC[C@H]2[C@H](CCN2C(=O)c2ccncc2F)O1.O=C(O)C(F)(F)F | -6.773% |
| Cc1cc(NC(=O)Cn2ccc(-c3ccc4c(c3)OCO4)n2)n(C)n1 | 140.3% |

| SMILES | Percent Effect |
| --- | --- |
| O=C(c1cccnc1)C1CCCN(c2nnc(C3CC3)o2)C1 (stereo unspecified) | -9.968% |
| CC(C)c1nc2c(n1C)CCN(CC(=O)NCc1ccccn1)C2 | -5.66% |
| CCOC(=O)C1CCN(C(=O)c2cnn(-c3ccc(C)cc3)c2N)CC1 | 105.1% |
| O=S1(=O)C[C@@H]2[C@H](C1)N(Cc1ccc3ccccc3c1)CCN2CC1CC1 | -3.143% |
| CN1CCC(N(Cc2ccccc2)C(=O)c2ccn3ccnc3c2)CC1 | 0.1453% |
| Cc1cnn(CC2CCCCN2C(=O)c2cnc3n[nH]c(C)c3c2)c1 (stereo unspecified) | 131.8% |
| CNS(=O)(=O)CC(=O)N(Cc1ccccc1)c1ccc(C)cc1 | -6.093% |
| Cc1ccc2c(c1)CN(C(=O)c1cccs1)C(CN(C)C)CO2 (stereo unspecified) | 64.15% |
| CN1Cc2ccccc2CC2(CCN(C(=O)[C@H]3CCCO3)CC2)C1=O | -50.23% |
| Cc1ccc(N2CCCC(NCc3c(C)noc3C)C2)nn1 (stereo unspecified) | 115% |
| CSC(C)C(=O)N1CCN(CCO)CC1 (stereo unspecified) | -9.9% |
| COc1ccc(N2CCN(Cc3nc(CSC)no3)CC2=O)cc1 | 98.96% |
| Cc1cc(F)c(S(=O)(=O)N(C)CCn2cccn2)cc1F | -6.407% |
| O=C(NCC1Cn2nnc(-c3ccncc3)c2CO1)c1ccsc1.O=C(O)C(F)(F)F (stereo unspecified) | -1.201% |
| CC1=C(C#N)C(=O)NC(=O)/C1=C\c1c(C)nn(-c2ccc(Cl)cc2)c1O | 109.3% |
| Cc1cnc(CN2CCOC(CNc3cccnn3)C2)cn1 (stereo unspecified) | 0.4879% |
| Cc1ccccc1[C@@H]1CN(Cc2ccc(C(F)(F)F)nc2)C[C@H]1C(=O)O | 28.6% |
| O=C1CC(N(C(=O)c2csc(-c3ccccc3)n2)C2CC2)C(=O)N1 (stereo unspecified) | -6.994% |
| Cn1c(C(F)(F)F)nn(CCNC(=O)Nc2ccccc2F)c1=O | 4.89% |
| OCC1CCCCN1Cc1nc(Cc2ccccc2)no1 (stereo unspecified) | 15.34% |
| Cc1ccc(-n2nnc(C(=O)NCC3(CO)CC3)c2C2CC2)cc1 | 112.7% |
| Cc1nc(CN2CCCC(Nc3ncnc4ccccc34)C2)no1 (stereo unspecified) | -16.22% |
